Screens from PubChem.
Many of the other results were omitted from the sample, so hits are more common in it than they were.
Shiga toxin inh: A qHTS for Small Molecule Inhibitors of Shiga Toxin; Vero cells, Shiga toxin protein synthesis inhibition reporter; inhibition, % at 38.7 µM; hit rate 9.2% among 290,000; AID 2315, 2010; in the data active = inhibition mostly above about 28%, no sharp cut-off; inactive = mostly below about 43%; also: 0% is about no effect
CHX counter: Cycloheximide Counterscreen for Small Molecule Inhibitors of Shiga Toxin; cell reporter, cycloheximide protein synthesis inhibition counterscreen; max response, %; hit rate 12% among 300,000; in the data active = max response mostly above about 13%, no sharp cut-off; inactive = mostly below about 14%; also: read at 38.3 µM for the half of the compounds with a filed dose; 0% is about no effect
AmpC inh no detg: qHTS Inhibitors of AmpC Beta-Lactamase (assay without detergent). P00811. AmpC nitrocefin hydrolysis, absorbance 480 nm, 0.0001% Triton. Potency, µM (series often up to 57.1 µM), for inactives: at the highest dose activity change, negative = inhibition, most hits filed as inhibitors. hit rate 0.52% among 330,000. AID 485341, 2010;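 also: potency is read from the fitted curve at half-maximal effect; plate controls were no compound for no effect and no enzyme for full effect; nearly all actives have a fitted effect of over 20% in size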
Target sequence (P00811 whole entry, looked up): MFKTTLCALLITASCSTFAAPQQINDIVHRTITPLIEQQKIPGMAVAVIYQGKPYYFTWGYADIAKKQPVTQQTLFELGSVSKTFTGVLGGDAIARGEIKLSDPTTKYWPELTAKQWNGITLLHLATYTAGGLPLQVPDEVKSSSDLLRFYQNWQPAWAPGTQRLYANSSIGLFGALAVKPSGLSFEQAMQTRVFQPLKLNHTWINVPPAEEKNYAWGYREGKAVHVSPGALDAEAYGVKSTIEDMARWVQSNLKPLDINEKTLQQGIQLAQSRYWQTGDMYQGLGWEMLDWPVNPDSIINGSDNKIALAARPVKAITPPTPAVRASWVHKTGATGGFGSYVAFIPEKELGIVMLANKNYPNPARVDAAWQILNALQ
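AmpC (5.3 nM in the dispensed reagent) in 20 mM phosphate pH 7.0 with 0.01% (detergent screen) or 0.0001% Triton X-100 was preincubated with compounds for 15 min at room temperature. Nitrocefin was then added from an 800 uM solution, and hydrolysis was followed at 480 nm.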
AmpC detergent: qHTS Inhibitors of AmpC Beta-Lactamase (assay with detergent); P00811; AmpC hydrolysis of nitrocefin, absorbance 480 nm, 0.01% Triton; Potency, µM (top dose mostly 114 µM), for the others: at the highest dose activity change, negative = inhibition, actives largely listed as inhibitors; hit rate 0.041% among 370,000; AID 485294, 2010;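 also: potency is read from the fitted curve at half-maximal effect; 0% = no-compound wells and -100% = no-enzyme wells; nearly all actives have a fitted effect of over 25% in size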
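AmpC (5.3 nM in the dispensed reagent) in 20 mM phosphate pH 7.0 with 0.01% (detergent screen) or 0.0001% Triton X-100 was preincubated with compounds for 15 min at room temperature. Nitrocefin was then added from an 800 uM solution, and hydrolysis was followed at 480 nm.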
NS1 inh: qHTS Assay for Inhibitors of Influenza NS1 Protein Function | Potency, µM (titrated, usually from 46.1 µM), for inactives: at the top dose activity, positive = more growth | hit rate 0.4% among 270,000; calls by dose curve; also: potency is read from the fitted curve at half-maximal effect; actives are rising curves; nearly all actives have a fitted effect of over 50% in size
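In this qHTS, NS1 from influenza A is expressed in budding yeast, where it slows growth. Cells are switched from glucose to 2% galactose medium (pH 6.0, -URA), treated with compound, and growth recovery is read at OD600.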
The depositor's hits bear a star; ? = inconclusive; . = not tested or not shown; ! = not active in a repeat; [ ] = remark or other dose. Unless noted, calls follow the shape of the dose curve; as a rule, active = well fitted curve in the direction sought with a large enough effect; inconclusive = small, poorly fitted or top-dose-only effect, or another doubt; inactive = no such curve, though single readings can be large; an effect the other way counts as inactive or inconclusive.

SMILES | Shiga toxin inh | CHX counter | AmpC inh no detg | AmpC detergent | NS1 inh
CC(=O)c1cccc(NC(=O)NCCS(C)=O)c1 (stereo not drawn) | -10 | -4 | -17% | ? | -10%
COC(=O)c1c(NC(=O)C2c3ccccc3Oc3ccccc32)sc2c1CCC(C(C)(C)C)C2 (stereo not drawn) | . | . | . | 7% | .
Cn1nnc2cc(C(=O)Nc3ccccc3F)ccc21 | 55* | 31* | -34% | ? | 8%
COc1ccc(CNc2ccc(-c3ccccc3OC)nn2)cc1 | 26 | 22* | -13% | -1% | -23%
S=C(NCCc1cccc(Cl)c1)NC1CCCCC1 | 77* | 59* | -52% | -7% | -89%
O=C(COC(=O)C1CCC1)c1c[nH]c2ccccc12 | . | . | -22% | -13% | .
Cc1ccc(C)n1-n1c(C)nc2sc(-c3ccccc3)cc2c1=O | 73* | 45* | 15% | 2% | -32%
Cc1ccc(CNC(=O)C2CCC(=O)N(Cc3ccccc3F)C2)s1 (stereo not drawn) | 15 | 31* | 21% | 3% | 4%
C=CCn1c(SCC(=O)N2CCc3ccccc3C2)nc2sc(C)c(C)c2c1=O | -10 | -2 | -33% | -9% | 29%
COc1ccc(N(C(=O)c2ccco2)C(C(=O)NC2CCCC2)c2ccncc2)cc1 (stereo not drawn) | -10 | 1 | 4% | -1% | 0%
O=C(Nc1ccc(-c2nc3ccccc3o2)c(O)c1)c1ccccc1 | . | . | . | 6% | .
O=C(O)/C=C\C=C/c1ccc2c(c1)OCO2 | . | . | . | . | -4%
Cc1ccc(Cn2ccc(-c3cnc(-c4ccccc4)s3)n2)cc1 | 69* | 30* | -35% | 2% | -5%
COc1ccc2c(c1)C(=O)[C@@H](OC(=O)NCc1ccc3c(c1)OCO3)[C@H](c1ccc(OC)c(Br)c1)O2 | 12 | 10 | -16% | -13% | 28%
c1ccc(-c2nc3nc4ccccc4nc3n2Cc2ccco2)cc1 | 137* | 82* | 20% | -14% | -81%
CCOc1cc(C(=O)OCC(=O)Nc2cccc(S(=O)(=O)NC3=NCCCCC3)c2)cc(OCC)c1OCC | . | . | 58% | . | .
CCC(C)N=C1Sc2nc3ccc(C)cc3cc2CN1CCOC (stereo not drawn) | -3 | 5 | 23% | 10% | .
CCCOc1ccc(/C=N/Nc2ccccc2[N+](=O)[O-])c(O)c1 | 74* | 58* | -26% | 5% | -5%
CNc1ccc(/C=C(\C#N)c2ccccn2)cc1[N+](=O)[O-] | 69* | 45* | -17% | 9% | .
Cc1cccc(NC(=O)CN2NS(=O)(=O)c3ccccc3C2=O)c1 | 32 | 12 | -19% | -2% | 1%
NNc1ccccc1 | 11 | 14*! | . | . | .
CCOC(=O)c1c(C)[nH]c(C(=O)N/N=C/c2cc([N+](=O)[O-])ccc2O)c1C | 15 | 12 | -26% | -7% | 12%
O=C(N/N=C/c1cc2c(cc1[N+](=O)[O-])OCO2)c1cccnc1 | 23 | 1 | -13% | 10% | 3%
Cc1cccc(NC(=O)Nc2cccc(C#N)c2)n1 | 21 | 36* | -22% | -11% | -3%
Cc1ccc(C)c(NC(=O)c2cc(-c3cc(C)c(C)cc3O)n[nH]2)c1 | 61* | 30* | -41% | 0% | 1%
SMILES | Shiga toxin inh | CHX counter | AmpC inh no detg | AmpC detergent | NS1 inh
O=C(Cc1cccc2ccccc12)Nc1c(F)cccc1F | 58* | 18* | -16% | 2% | 4%
C/C(=N/NC(=O)CNC(=O)CCc1ccccc1)c1ccc(Cl)cc1 | 20 | 7.1* | -8% | -7% | -3%
COC(=O)c1cccc(NC(=O)COc2cccc([N+](=O)[O-])c2)c1 | 23 | 16* | -56% | -4% | -8%
O=Nc1c2nc3ccccc3n(O)c-2c2ccccc12 | 115* | 73* | -4% | -3% | -78%
CCNS(=O)(=O)c1ccc(CCC(=O)Nc2ccc3c(c2)OCCO3)cc1 | . | 5 | -29% | -9% | 7%
Clc1ccc(/C=N/Nc2ccccn2)cc1 | 108* | 53* | -14% | 4% | .
CCc1ccc(CCC(=O)Nc2ccc(C(=O)O)cc2)o1 | -7 | -5 | -9% | 3% | 14%
Cc1ccn2c(=O)cc(COc3ccc(NC(=O)COc4ccccc4)cc3)nc2c1 | . | . | . | 14% | .
CN(C)c1ccc(N=Nc2ccccc2C(=O)OCC(=O)NCC2CCCCC2)cc1 | 72* | 69* | -6% | ? | 15%
O=C(O)/C=C/C(=O)NNc1ncnc2ccccc12 | 81* | 31* | -12% | 1% | -1%
Fc1ccc2nc(Nc3nc4cc5c(cc4s3)OCCO5)sc2c1 | 25* | 62* | -36% | 1% | 10%
CC(=O)N1CCCc2cc(S(=O)(=O)Nc3ccccc3C)ccc21 | -2 | -4 | -10% | -6% | 14%
COc1ccc(-c2cn3c4c(sc3n2)CCCC4)cc1 | 36 | 36* | -1% | 1% | -131%
COc1cccc(Nc2nc3ccccc3n3nnnc23)c1 | 32 | 25 | -18% | ? | -3%
CCOC(=O)N1CCN(C(=O)c2cc(COc3cccc(C(C)=O)c3)on2)CC1 | 45 | 41* | 82% | -3% | -41%
O=S(=O)(Nc1ccc(-c2ccc3nncn3n2)cc1)c1cccc(F)c1 | . | . | -12% | ? | .
O=C(NCc1ccccc1)C12CN(Cc3ccccc3)CC1C(c1cccc([N+](=O)[O-])c1)=NO2 (stereo not drawn) | -15 | -1 | -30% | ? | -2%
COc1cccc(NC(=O)c2sc3nc4n(c(=O)c3c2C)CCC4)c1 | 69* | 49* | 59% | -4% | -8%
Cc1cc(N2CCCCC2)nc2ccc(NC(=O)c3ccc(Br)o3)cc12 | 22 | 8 | 6% | 2% | -76%
O=C(N/N=C/c1ccncc1)c1ccc(OCc2ccccc2)cc1 | 25 | 1 | -14% | 1% | 1%
O=C(NCc1ccc(OC(F)(F)F)cc1)C1CC(c2ccccc2[N+](=O)[O-])=NO1 (stereo not drawn) | -12 | 2 | 22% | -12% | -38%
CCOc1cc(/C=N/NC(=O)c2cccs2)ccc1OC(=O)N1CCOCC1 | 109* | 45* | -17% | -6% | -11%
C=CCN1C(=O)S/C(=C/c2ccc(Sc3nc4ccccc4[nH]3)o2)C1=O | -18 | 4 | -32% | -9% | 22%
Cc1[nH]n(-c2ncc(-c3ccccc3)s2)c(=O)c1C(c1ccc(Cl)cc1)C(C#N)C#N (stereo not drawn) | -12 | 11* | 32µM* | -12% | ?
CC(c1ccncn1)N(C)C(=O)c1ccc2oc(Cc3ccccc3)nc2c1 (stereo not drawn) | 50* | 34* | 69% | -1% | -3%
O=C(CCc1ccccc1)NC1CC(=O)N(c2ccccc2)C1 (stereo not drawn) | . | . | . | 1% | .
C=CCc1ccc(OCCOc2cccc3cccnc23)c(OC)c1 | 23 | -1 | 49% | ? | -33%
Cc1ccc(NC(=O)CC(NC(=O)c2ccccc2Cl)c2ccccc2)nc1 (stereo not drawn) | . | . | -14% | 4% | .
